A selection: hits, their analogues and other compounds. The true share with any hit is near 1.3%.
Fam108B counter: counter-screen for RBBP9 inhibitors: inhibitors of mouse Fam108B. 300,000 tested, 0.33% active. inhibition, % at 9.51 µM. AID 1947. recombinant Fam108B, FP-Rh probe fluorescence polarization;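 active means inhibition above the screen mean inhibition plus 3 SD, computed separately per campaign, cut at about 18% in these data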;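 further: inhibitors lower polarization as less probe binds the enzyme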
PME-1 primary: blocks human protein phosphatase methylesterase 1; Q9Y570; recombinant PME-1, FP-Rh probe fluorescence polarization; inhibition, % at 5.9 µM; 320,000 tested, 0.53% active;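 active means inhibition above the campaign mean of all compounds plus 3 SD, cut at about 26% in these data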;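 further: competitive labeling of PME-1 active site by serine hydrolase directed probe; 0% = PME-1 with DMSO and 100% = wells lacking PME-1 enzyme; inhibitors block probe labeling so polarization falls and inhibition rises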
Target sequence (Q9Y570 whole entry, looked up): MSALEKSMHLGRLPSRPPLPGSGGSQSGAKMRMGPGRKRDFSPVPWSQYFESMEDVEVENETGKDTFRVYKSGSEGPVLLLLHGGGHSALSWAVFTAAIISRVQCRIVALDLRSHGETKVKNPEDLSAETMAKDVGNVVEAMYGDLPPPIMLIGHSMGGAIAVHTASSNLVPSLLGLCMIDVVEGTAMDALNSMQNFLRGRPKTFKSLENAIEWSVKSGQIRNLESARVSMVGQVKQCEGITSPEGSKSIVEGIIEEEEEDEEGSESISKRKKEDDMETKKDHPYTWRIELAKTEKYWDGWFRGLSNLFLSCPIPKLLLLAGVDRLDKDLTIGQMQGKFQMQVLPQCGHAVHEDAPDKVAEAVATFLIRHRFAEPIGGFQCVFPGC
PREPL inhibitor: inhibitors of human prolyl oligopeptidase-like enzyme PREPL. Q4J6C6. recombinant PREPL, fluorescence polarization activity-based probe. inhibition, % at 5.96 µM. 320,000 tested, 0.68% active; in the data active means inhibition above about 43%;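 further: 0% = enzyme with DMSO and 100% = wells lacking enzyme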
LYPLA1 inh: counter-screen for PME1 inhibitors: inhibitors of human LYPLA1 | recombinant LYPLA1, FP-Rh probe fluorescence polarization | O75608 | 320,000 tested, 0.16% active | inhibition, % at 5.9 µM;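 active means inhibition above the mean of all tested compounds plus 3 SD, set per campaign, cut at about 14% in these data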;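 further: inhibitors block serine hydrolase probe labeling of LYPLA1 so polarization falls; 0% = enzyme with DMSO and 100% = wells lacking LYPLA1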
LYPLA2 counter: blocks human lysophospholipase 2, a PME1 counter-screen; O95372; recombinant LYPLA2, FP-Rh probe fluorescence polarization; inhibition, % at 5.9 µM; 320,000 tested, 0.38% active; AID 2177;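 active means inhibition above the screen-wide mean plus 3 SD, limit set per campaign, cut at about 26% in these data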;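 further: 0% = LYPLA2 with DMSO and 100% = wells lacking LYPLA2 enzyme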
Target sequence (O95372 whole entry, looked up): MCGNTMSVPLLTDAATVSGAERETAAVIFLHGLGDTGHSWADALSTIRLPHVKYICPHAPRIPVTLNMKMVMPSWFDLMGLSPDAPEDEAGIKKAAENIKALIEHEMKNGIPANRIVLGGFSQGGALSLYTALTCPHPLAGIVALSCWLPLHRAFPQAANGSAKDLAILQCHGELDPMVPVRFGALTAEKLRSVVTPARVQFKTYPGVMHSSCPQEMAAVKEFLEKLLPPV
The depositor's hits bear a star; . = not tested or not shown.

SMILES	Fam108B counter	PME-1 primary	PREPL inhibitor	LYPLA1 inh	LYPLA2 counter
Cc1nn(-c2ccccc2)nc1CNC(=O)C1CCC1	1.9	0.7	6.0	1.3	2.1
O=C(C1=C[C@H](c2ccc3c(c2)OCO3)C[C@H](OCCCCO)O1)N1CCN(Cc2ccc3c(c2)OCO3)CC1	2.6	-1.1	25.5	-1.8	7.9
Cc1c(N=c2c(=O)c3ccccc3c2=O)c(=O)n(-c2ccccc2)n1C	1.4	-6.7	43.2*	0.3	-1.4
Cc1ccccc1NC(=O)NC1(C(=O)N2CCN(C)CC2)CCCCC1	-2.3	-8.2	-5.3	-3.7	-6.1
O=C1CC(N(O)c2ccccc2)C(=O)N1c1cc(Cl)cc(Cl)c1 (centres undefined)	9.8	34.4*	17.0	6.7	15.9
O=C(O)c1cccc(NC(=S)NC(=O)c2ccc(-c3ccc(Cl)cc3)o2)c1	-9.4	-23.4	-10.9	-2.7	28.2*
O=C1c2cccc(OCC(=O)N3N=C(c4cccs4)CC3c3ccc(F)cc3)c2CCN1Cc1cccnc1 (centres undefined)	6.3	-6.2	-6.8	-4.8	37.5*
COc1ccc(-c2cc(C(=O)O)c3c(C)nn(-c4ccccn4)c3n2)cc1	1.0	-2.2	-1.1	-0.5	-3.3
Brc1cccc(CSc2nnc(-c3ccncc3)o2)c1	-4.6	-7.0	-6.7	-0.8	11.4
Cc1ccnc(SCC(=O)O)n1	-1.7	-4.3	2.1	1.0	2.0
CCOC(=O)c1c(C)[nH]c(C)c1S(=O)(=O)N(C)CC(=O)Nc1ccc(C)cn1	2.0	5.7	-0.6	3.5	8.1
CC1(C)CCCN(C(=O)c2ccc3c(c2NCCO)C(=O)c2ccccc2C3=O)C1	0.3	-0.5	53.4*	-2.3	-6.6
CN1C(=O)NC(c2ccc(Cl)cc2)C2=C1CC(C)(C)CC2=O (centres undefined)	-4.5	2.7	9.6	1.0	-1.4
CCn1ncc([N+](=O)[O-])c1C(=O)Nc1c(C)nn(Cc2ccc(F)cc2)c1C	0.2	-2.4	0.2	2.0	2.0
N#C/C(=C(/O)c1ccc(Cl)cc1)c1nc2ccccc2[nH]1	-0.3	-2.6	0.4	-0.1	0.0
CCOc1ccc(S(=O)(=O)N2CCCC(C(=O)NCc3ccncc3)C2)cc1 (centres undefined)	-1.0	-3.6	3.2	3.5	3.1
COc1ccccc1NS(=O)(=O)c1cccc(-n2c(O)c(C=Nc3ccccc3C(=O)O)c3ccccc3c2=O)c1	18.1	81.8*	22.0	8.2	3.1
CCN1C/C(=C/c2ccc(OC)c(O)c2)C(=O)/C(=C/c2ccc(OC)c(O)c2)C1	-4.0	2.0	9.5	3.7	4.4
CCOc1cc(/C=N/Nc2nc(N3CCCC3)nc(N3CCCC3)n2)ccc1O	-2.2	0.4	5.7	-1.4	3.5
O=C1NC(c2ccco2)Nc2sc3c(c21)CCN(Cc1ccccc1)C3 (centres undefined)	-6.3	-7.9	39.7	-1.8	5.0
N#CC1=C(N)C(C#N)(C#N)C(c2ccncc2)C2CN(C(=O)OCc3ccccc3)CC=C12 (centres undefined)	1.1	31.4*	26.7	5.7	12.6
COc1cccc(C(=O)/C=C/Nc2ccc(NC(C)=O)cc2)c1	1.5	5.8	2.5	-0.4	-1.2
O=C1c2cccc3c(N4CCCCC4)ccc(c23)C(=O)N1c1cccc(O)c1	-21.6	27.3*	-1.4	-21.7	-28.3
COc1ccc(N=Nc2ccc3ccccc3c2)c(O)c1	-1.1	0.6	13.2	-0.6	-0.3
COc1ccc(CCC(=O)Nc2ccc(OC)c(S(=O)(=O)N3CCCCC3)c2)cc1	.	-1.9	-0.6	-3.3	4.1
SMILES	Fam108B counter	PME-1 primary	PREPL inhibitor	LYPLA1 inh	LYPLA2 counter
CC(C)NC(=O)N(Cc1ccccc1)Cc1cccs1	0.9	-0.5	8.3	-0.6	4.7
CC(C)C[C@@]12C(=O)N(c3cccc(F)c3)C(=O)N1[C@H](c1ccc(Cl)cc1)[C@@H]1C(=O)N(C3CCCCC3)C(=O)[C@@H]12	-1.4	-7.0	-22.6	-2.9	-4.0
O=C(Nc1cc(C(F)(F)F)ccc1-n1cncn1)c1ccc([N+](=O)[O-])o1	0.3	0.4	-1.5	-0.9	0.2
Clc1cccc(/C=N/Nc2nc(Cl)nc3ccccc23)c1	-5.4	1.2	46.4*	-3.4	6.5
COc1ccccc1N1CCN(C(=O)C2CCN(S(=O)(=O)c3ccc(C)cc3)CC2)CC1	-0.7	41.1*	9.2	-0.5	-2.0
Cc1cc(Br)ccc1N=C1NC(=O)CS1	-2.4	60.3*	17.4	1.3	-1.0
CCOC(=O)CSc1nc2ccc(N3CCOCC3)cc2c(=O)n1Cc1ccc2c(c1)OCO2	5.1	4.2	52.1*	-3.4	-3.6
COC(=O)/C(=C(O)\C=C\c1ccccc1[N+](=O)[O-])c1nc2ccccc2[nH]1	5.2	29.3*	23.0	-8.5	-9.9
O=C(CSc1nc2nccnc2c(=O)n1Cc1cccs1)Nc1ccccc1	-0.7	-2.1	-3.6	-7.4	4.0
O=C(O[C@@H]1OC2COC(=O)c3cc(O)c(O)c(O)c3-c3c(cc(O)c(O)c3O)C(=O)O[C@@H]([C@H]1O)[C@@H]2O)c1cc(O)c(O)c(O)c1	15.9	-31.9	54.0*	-12.1	-6.6
COc1ccc2c(c1)CC/C(=C\Nc1ccc3c(c1)OCO3)C2=O	12.0	31.8*	37.1	1.5	0.1
CCN1C(=O)CC(NCc2ccc(S(N)(=O)=O)cc2)C1=O (centres undefined)	7.1	1.7	17.9	2.7	1.8
O=C1/C(=C/Nc2ccc3c(c2)OCO3)CCc2ccccc21	12.1	30.3*	22.6	1.9	14.6
Cc1ccc(Oc2ncnc(N)c2[N+](=O)[O-])cc1C	-0.5	1.4	0.0	-1.3	-0.4
CCOc1cccc(/C=N/Nc2nc(N3CCCC3)nc(N3CCCC3)n2)c1O	4.8	22.8	50.3*	-0.2	-3.4
CC(=O)N(C)c1ccc(NCc2cc(=O)oc3cc(C)c(O)cc23)cc1	7.0	5.5	18.1	2.5	-1.3
CCOC(=O)N1CC=C2C(C#N)=C(N)C(C#N)(C#N)[C@H](c3ccc(OC(C)C)c(OCC)c3)[C@H]2C1	0.5	41.4*	8.4	-0.2	4.7
Nc1n[nH]c2cc(=O)n(-c3cccc(C(F)(F)F)c3)nc12	-2.0	1.6	4.3	-2.9	-4.3
c1cc2c3c(cccc3c1)NC1(CCCCC1)N2	2.8	-3.2	20.0	-9.0	-9.6
Cc1ccc(S(=O)(=O)c2nnn3c2nc(N2CCOCC2)c2ccccc23)c(C)c1	1.7	27.1*	4.3	-2.4	2.8
O=C1CN(C(=O)c2cc3ccccc3oc2=O)C(c2ccccc2)c2cc(F)ccc2N1 (centres undefined)	1.4	34.2*	-2.8	-0.7	10.8
COc1ccc(C(=O)c2oc3ccc(OC)cc3c2N)cc1	8.7	33.0*	29.2	3.6	3.8
N#C/C(=N\Nc1ccc(Cl)c(Cl)c1)C(=O)C1CC1	7.8	34.3*	4.0	10.9	12.2
C=CCOc1c(Br)cc(/C=N/Nc2ccc(C(=O)O)cc2)cc1OCC	17.1	48.1*	19.3	6.6	4.7
CC(=O)c1ccccc1OCC(O)CN1CCN(CCN2C(=O)c3cccc4cccc(c34)C2=O)CC1 (centres undefined)	3.1	0.4	5.2	3.5	39.1*

From PubChem BioAssay
